# Laboratory results: PubChem BioAssay (NCATS)
# Values joined by “and” are separate entries in the source; they are usually repeats but may differ in a detail not shown here. Identical values can stand only once. Inconclusive results are not listed. Active and inactive are the calls of the source. Unless noted, the call rests on the fitted dose curve; in most records, active means well fitted curve in the direction sought with a large enough effect; inconclusive means small, poorly fitted or top-dose-only effect, or another doubt; inactive means no such curve, though single readings can be large; an effect the other way counts as inactive or inconclusive.
# Legend:
# [1] = NCATS anti-infectives library activity on HEK293 viability as a counter-qHTS vs the C. elegans viability qHTS (AID 1745854)
# Procedure, shortened: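 CellTiter-Glo luminescence, read on a CCD imager, scored viability of HEK293 cells after 24 hr compound exposure at 37C. Library tested in several concentrations, 1:5 steps, up to 41.7 uM; digitonin served as control.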
# [2] = target: Cytochrome P450 2D6 (Homo sapiens) (UniProt P10635); assay: Cytochrome P450 family 2 subfamily D member 6 (CYP2D6) small molecule antagonists: luciferase biochemical (cell-free) qHTS assay (AID 1645840; active means well fitted curve in the direction sought with a large enough effect in the repeat runs; an effect the other way counts as inactive or inconclusive; further: nearly all actives have a fitted effect of over 55% in size)
# Cytochrome P450 2D6 (Homo sapiens), sequence (P10635 whole entry, looked up): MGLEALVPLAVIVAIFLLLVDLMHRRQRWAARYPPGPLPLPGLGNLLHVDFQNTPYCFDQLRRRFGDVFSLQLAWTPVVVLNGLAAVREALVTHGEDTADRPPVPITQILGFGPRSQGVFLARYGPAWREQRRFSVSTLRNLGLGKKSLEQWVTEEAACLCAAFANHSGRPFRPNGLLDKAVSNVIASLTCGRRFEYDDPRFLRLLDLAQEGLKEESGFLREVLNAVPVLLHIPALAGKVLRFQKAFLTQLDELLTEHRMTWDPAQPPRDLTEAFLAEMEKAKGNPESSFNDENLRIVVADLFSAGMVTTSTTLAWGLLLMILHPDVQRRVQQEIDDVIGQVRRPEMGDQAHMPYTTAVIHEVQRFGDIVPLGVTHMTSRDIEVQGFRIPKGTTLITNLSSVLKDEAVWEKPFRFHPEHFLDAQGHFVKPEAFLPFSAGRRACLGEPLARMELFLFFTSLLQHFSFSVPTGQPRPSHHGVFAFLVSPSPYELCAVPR
# Procedure, shortened: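 P450-Glo CYP2D6 system: proluciferin substrate converted by enzyme to luciferin, read by luminescence proportional to activity. Enzyme-substrate mix with compound 10 min at room temperature, then NADPH regeneration 1 h before detection reagent.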
# PC26 = assay: qHTS profiling for inhibitors of Plasmodium falciparum proliferation (AID 504749); further: nearly all actives have a fitted effect of over 60% in size; further: potency means the concentration at half of the fitted maximal effect; conditions: P. falciparum in erythrocytes, SYBR Green DNA, 72 h; series mostly up to 28.7 µM
# Procedure, shortened: (§1)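 Fluorescence of SYBR Green-bound parasite DNA, read at 485/535 nm, served as the growth measure. Infected erythrocytes were cultured with compound 72 h; artemisinin (0.29 uM) and DMSO wells defined the normalization range.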
# [3] = target: Pyruvate kinase (Leishmania mexicana) (UniProt Q27686); assay: qHTS Validation Assay for Activators of Leishmania Mexicana Pyruvate Kinase (AID 959)
# Pyruvate kinase (Leishmania mexicana), sequence (Q27686 2-499 E452W): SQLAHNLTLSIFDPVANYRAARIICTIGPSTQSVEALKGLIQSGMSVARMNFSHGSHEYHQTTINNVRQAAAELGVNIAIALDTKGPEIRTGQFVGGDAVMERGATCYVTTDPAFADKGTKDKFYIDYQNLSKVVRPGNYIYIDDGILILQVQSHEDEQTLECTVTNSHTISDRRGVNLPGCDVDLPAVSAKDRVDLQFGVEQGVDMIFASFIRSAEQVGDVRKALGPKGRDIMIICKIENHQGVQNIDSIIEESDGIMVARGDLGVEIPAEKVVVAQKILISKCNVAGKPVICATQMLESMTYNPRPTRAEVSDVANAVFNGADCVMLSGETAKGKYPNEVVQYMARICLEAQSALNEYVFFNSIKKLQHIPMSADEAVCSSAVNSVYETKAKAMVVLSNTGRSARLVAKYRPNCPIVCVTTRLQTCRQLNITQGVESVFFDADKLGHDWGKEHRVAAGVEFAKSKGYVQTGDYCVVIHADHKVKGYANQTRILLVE
# Procedure, shortened: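 qHTS eight-point titrations against 0.2 nM LmPYK (E451W) in imidazole buffer pH 7.2 with 0.5 mM PEP, 0.1 mM ADP; 1 h, room temperature. Readout: PKLight luminescence, normalized to neutral DMSO wells.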
# CP266 = assay: qHTS profiling for inhibitors of Plasmodium falciparum proliferation (AID 504749); further: nearly all actives have a fitted effect of over 60% in size; further: potency means the concentration at half of the fitted maximal effect; conditions: P. falciparum in erythrocytes, SYBR Green DNA, 72 h; series mostly up to 28.7 µM
# Procedure, shortened: as §1
# [4] = qHTS assay for small molecule agonists of the antioxidant response element (ARE) signaling pathway measured by Nrf2-dependant transcriptional activity (AID 720636; active means well fitted curve in the direction sought with a large enough effect in the repeat runs; an effect the other way counts as inactive or inconclusive)
# Procedure, shortened: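 Quantitative HTS format in HepG2 cells stably expressing an ARE-luciferase reporter; 16 hr compound treatment at 37 C, luciferase signal detected with ONE-Glo.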
# [5] = target: Cytochrome P450 2C9 (Homo sapiens) (UniProt P11712); assay: qHTS Assay for Inhibitors and Substrates of Cytochrome P450 2C9 (AID 883); further: potency means the concentration at half of the fitted maximal effect; nearly all actives have a fitted effect of over 60% in size
# Cytochrome P450 2C9 (Homo sapiens), sequence (P11712 whole entry, looked up): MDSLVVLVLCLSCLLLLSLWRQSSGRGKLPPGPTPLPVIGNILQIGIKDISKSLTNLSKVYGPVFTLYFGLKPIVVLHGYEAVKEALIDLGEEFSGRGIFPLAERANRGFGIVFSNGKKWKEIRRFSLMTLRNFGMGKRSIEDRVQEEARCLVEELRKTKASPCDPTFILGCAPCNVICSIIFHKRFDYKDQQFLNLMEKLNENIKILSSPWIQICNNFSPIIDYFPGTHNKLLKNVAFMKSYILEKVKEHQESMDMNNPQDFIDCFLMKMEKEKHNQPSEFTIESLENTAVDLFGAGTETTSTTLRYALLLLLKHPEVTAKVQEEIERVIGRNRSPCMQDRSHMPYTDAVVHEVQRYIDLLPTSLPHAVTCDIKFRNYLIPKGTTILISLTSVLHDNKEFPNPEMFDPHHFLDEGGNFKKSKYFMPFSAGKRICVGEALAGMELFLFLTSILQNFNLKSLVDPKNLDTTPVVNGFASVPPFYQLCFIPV
# Procedure, shortened: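 Human CYP2C9 (10nM) hydroxylated Luciferin-H (100uM, at its KM) to luciferin in 25mM KPO4. Compound was preincubated 10 min at 37C, then NADPH regeneration started a 60 min reaction at 37C. Luminescence was read after detection reagent, normalized to 57uM sulphaphenazole.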
# [6] = qHTS for Inhibitors of Ubiquitin-specific Protease USP2a Using CHOP2 as the Reporter: Cytotox Assay (AID 652170);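 further: HCT116 human colon cancer cells at 600 per well; nearly all actives have a fitted effect of over 70% in size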
# Procedure, shortened: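 Cytotoxicity read as ATP luminescence (CellTiter-Glo) after 72 hr compound treatment at 37 deg C. Cells: HCT116, 600/well in DMEM plus 10% FBS. Normalization between DMSO-treated cells and cell-free wells.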
# [7] = target: Ubiquitin carboxyl-terminal hydrolase 2 (Homo sapiens) (UniProt O75604); assay: qHTS for Inhibitors of Ubiquitin-specific Protease USP2a Using CHOP2 as the Reporter: K484 Substrate (AID 652173);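 further: cleavage of internally quenched K48 di-ubiquitin substrate measured as rising fluorescence over time; potency means the concentration at half of the fitted maximal effect; nearly all actives have a fitted effect of over 70% in size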
# Ubiquitin carboxyl-terminal hydrolase 2 (Homo sapiens), sequence (O75604 whole entry, looked up): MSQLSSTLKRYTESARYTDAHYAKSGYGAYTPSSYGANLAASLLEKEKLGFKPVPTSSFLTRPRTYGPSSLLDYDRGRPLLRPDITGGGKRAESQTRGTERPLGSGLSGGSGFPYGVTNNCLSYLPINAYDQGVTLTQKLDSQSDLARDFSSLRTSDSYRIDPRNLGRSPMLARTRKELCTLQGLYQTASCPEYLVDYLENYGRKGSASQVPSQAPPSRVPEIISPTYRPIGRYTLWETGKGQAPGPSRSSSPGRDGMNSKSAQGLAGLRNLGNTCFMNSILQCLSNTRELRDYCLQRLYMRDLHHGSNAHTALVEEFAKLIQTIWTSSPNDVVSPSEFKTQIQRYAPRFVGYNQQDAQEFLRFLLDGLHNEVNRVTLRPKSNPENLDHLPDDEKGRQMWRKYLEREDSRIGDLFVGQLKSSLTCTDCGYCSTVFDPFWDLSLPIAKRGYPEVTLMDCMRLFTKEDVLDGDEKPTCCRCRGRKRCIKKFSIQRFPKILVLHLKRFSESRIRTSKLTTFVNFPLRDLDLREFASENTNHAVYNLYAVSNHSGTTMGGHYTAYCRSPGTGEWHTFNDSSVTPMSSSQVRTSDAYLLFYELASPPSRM
# Procedure, shortened: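 Kinetic fluorescence (Ex 525/Em 598) tracked cleavage of an internally quenched K48 di-ubiquitin substrate, added as a 100 nM solution. The enzyme was added as a 5 nM USP2 solution before compound pinning, with no-enzyme controls. Buffer: Tris pH 8, beta-mercaptoethanol, CHAPS.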
# [8] = qHTS Assay for Identification of Small Molecule Antagonists for Thrombopoietin (TPO) Signaling Pathway (AID 918); conditions: TPO-dependent cell signaling reporter, antagonist mode; further: potency means the concentration at half of the fitted maximal effect; nearly all actives have a fitted effect of over 60% in size
# Procedure, shortened: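 Luminescence read-out: GPIIb-promoter luciferase in Ba/F3 cells carrying human TPO receptor. Compounds added with 26 pM TPO (EC50), 24 hrs, 37 C, 5% CO2; cells deprived of IL-3 overnight beforehand. Inhibition of signal scored.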
# [9] = target: Lysosomal alpha-glucosidase (Homo sapiens) (UniProt P10253); assay: Confirmation of Inhibitors and Activators of Purified Human alpha-Glucosidase (AID 2115; active means well fitted curve in either direction with a large enough effect)
# Procedure, shortened: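 Fluorogenic 4-MU-substrate hydrolysis (400 uM substrate, 4 nM human enzyme) over 20 min at room temperature, pH 5.0 citrate buffer plus 0.005% Tween-20; NaOH/glycine stop, then ex 365/em 440 nm read. Titration up to 77 uM; Hill-equation AC50, normalized to no-enzyme and full-activity controls.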
smiles,measurement,setting,value
Cc1c(-c2ccc(-c3ccccc3F)cc2)nc2ccc(F)cc2c1C(=O)O,Potency,[1],inactive
C[C@H](CCC(=O)O)[C@H]1CC[C@H]2[C@@H]3[C@@H](O)C[C@@H]4C[C@H](O)CC[C@]4(C)[C@H]3CC[C@]12C,Potency,[2],inactive
CC(C)C[C@H]1C(=O)N2CCCC2[C@]2(O)O[C@](NC(=O)[C@@H]3C=C4c5cccc6[nH]c(Br)c(c56)C[C@H]4N(C)C3)(C(C)C)C(=O)N12 (stereo partly drawn),Potency,PC26,5.36 µM (active)
CCSC(N)=Nc1ccc(C(F)(F)F)cc1,outcome,[3],inactive
CO[C@H]1/C=C/O[C@@]2(C)Oc3c(C)c(O)c4c(O)c(c(/C=N\N5CCN(C6CCCC6)CC5)c(O)c4c3C2=O)NC(=O)/C(C)=C\C=C\[C@H](C)[C@H](O)[C@@H](C)[C@@H](O)[C@@H](C)[C@H](OC(C)=O)[C@@H]1C,Potency,CP266,6.01 µM (active)
N[C@H](Cc1ccc(O)c(O)c1)C(=O)O,outcome,[4],inactive
CCCC(=O)NCCc1c2n(c3ccc(OC)cc13)Cc1ccccc1-2,Potency,[5],1.26 µM (active)
CC(C)Oc1ccccc1C(=O)Nc1nc(-c2ccccc2)cs1,Potency,[6],inactive
same,Potency,[7],17.2 µM (active)
N#CCCn1c(=O)c(CCc2ccccc2)nc2cnc(Oc3cccc(Cl)c3)nc21,Potency,[5],3.16 µM (active)
COc1ccc(CCNC[C@@H](O)c2ccc(O)cc2)cc1OC,Potency,CP266,inactive
NCCCCNS(=O)(=O)c1cccc2c(Cl)cccc12,Potency,[8],10 µM (active)
CC(=O)c1ccc(N2CCN(S(=O)(=O)c3ccc4c(c3)CC(=O)N4)CC2)cc1,Potency,[9],730 nM (active) and 749 nM (active) and 819 nM (active)
